Screening results as filed in PubChem BioAssay.
Bead autofluor = counter-screen for toxin protease inhibitors: compound fluorescence. compound autofluorescence counterscreen, microsphere flow cytometry; stronger effect = higher value. fluorescence intensity (test concentration not listed). actives 3.1% (n = 360,000); in the data active = fluorescence intensity above about 16000; inconclusive = no clear call, values can overlap the other calls
Anthrax LF prot = inhibitors of Bacillus anthracis lethal factor protease. P15917. multiplex microsphere protease cleavage assay, LF. inhibition, % at 10 µM. actives 0.12% (n = 360,000). AID 588501; also: plate controls were buffer without enzyme for full effect and enzyme alone for no effect
Target sequence (P15917 whole entry, looked up): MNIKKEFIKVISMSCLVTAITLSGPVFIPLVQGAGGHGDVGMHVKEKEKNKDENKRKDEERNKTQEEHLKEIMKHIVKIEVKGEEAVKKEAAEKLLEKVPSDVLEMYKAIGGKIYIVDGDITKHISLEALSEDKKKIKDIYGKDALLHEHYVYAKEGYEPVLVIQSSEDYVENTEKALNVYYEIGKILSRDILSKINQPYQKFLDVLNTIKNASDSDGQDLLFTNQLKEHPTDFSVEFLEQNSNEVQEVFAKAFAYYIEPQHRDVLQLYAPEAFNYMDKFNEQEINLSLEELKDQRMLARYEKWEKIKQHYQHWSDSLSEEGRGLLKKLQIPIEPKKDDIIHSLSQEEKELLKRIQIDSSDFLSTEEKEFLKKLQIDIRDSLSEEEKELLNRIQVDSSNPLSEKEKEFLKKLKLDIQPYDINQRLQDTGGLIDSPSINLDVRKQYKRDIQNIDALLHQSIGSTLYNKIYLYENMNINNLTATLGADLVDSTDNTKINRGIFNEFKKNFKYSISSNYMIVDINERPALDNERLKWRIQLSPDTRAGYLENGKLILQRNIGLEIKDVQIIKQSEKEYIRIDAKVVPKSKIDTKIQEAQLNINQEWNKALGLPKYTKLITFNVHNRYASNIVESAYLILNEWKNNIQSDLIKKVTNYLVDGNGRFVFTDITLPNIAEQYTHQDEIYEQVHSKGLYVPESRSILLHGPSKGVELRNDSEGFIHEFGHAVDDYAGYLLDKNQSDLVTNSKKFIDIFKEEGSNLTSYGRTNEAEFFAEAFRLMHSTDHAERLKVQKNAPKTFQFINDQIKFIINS
SARS 3CLpro inh = SARS-CoV 3CLpro protease inhibition; recombinant SARS-CoV 3CLpro, quenched FRET peptide cleavage; inhibition, % at 6 µM; AID 1706; actives 0.14% (n = 290,000); P0C6X7; in the data active = inhibition above about 12%
BoNT F protease = BoNT F light chain protease inhibition | inhibition, % at 10 µM | AID 588497 | Multiplex microsphere protease cleavage assay, flow cytometry | actives 0.22% (n = 360,000); in the data active = inhibition above about 35%, passing the limit was not always enough; inconclusive = no clear call, values can overlap the other calls; also: plate controls were buffer without enzyme for full effect and enzyme alone for no effect
DUSP3 inh = inhibitors of human VHR1 phosphatase (DUSP3); inhibition, % at 13.3 µM; actives 0.52% (n = 290,000); recombinant VHR phosphatase, pNPP absorbance; in the data active = inhibition above about 50%
BoNT-A LC inh2 = inhibitors of Botulinum neurotoxin A light chain protease | actives 0.17% (n = 360,000) | multiplex microsphere protease substrate cleavage, flow cytometry | inhibition, % at 10 µM; also: plate controls were buffer without enzyme for full effect and enzyme alone for no effect
Numbers without * were called inactive; ? = inconclusive; nt = no result shown. Rows were chosen to be rich in hits. Some 3.9% of all compounds tested hit in one or more screens of this group. Rule as the data show it, unless noted: active = inhibition above about 30%; inconclusive = no clear call, values can overlap the other calls; inactive = below that.

SMILES	Bead autofluor	Anthrax LF prot	SARS 3CLpro inh	BoNT F protease	DUSP3 inh	BoNT-A LC inh2
CCOCCCN1C(=O)CN(C2CCCCC2)C(=O)C1c1ccc(OC)c(OC)c1 (stereo not given)	10813	3	-4	5	15	0
CC(C)NC(=O)CSc1nc2ccccc2n1-c1ccccc1	22704*	1	-4	-2	-5	0
O=C(O)c1ccc(-c2ccc(/C=c3/sc4nc5ccccc5n4c3=O)o2)cc1Cl	7041	133*	4	?	nt	32*
O=C(Nc1cccc(C(=O)O)c1)/C(=C\c1ccc(F)cc1)NC(=O)c1ccco1	3907	0	-4	17	13	2
CC(C)OC(=O)CSc1nnc(Cc2ccccc2)n1C	16479*	-1	1	-2	0	-1
Cn1c(SCC(=O)Nc2nccs2)nnc1-c1ccc(S(=O)(=O)N2CCCC2)cc1	19176*	0	-2	6	16	4
COc1ccc(NC(=O)CN(c2ccc(C)cc2)S(=O)(=O)c2c(C)nn(C)c2C)cc1	4489	-2	6	3	15	0
CCOc1ccc(CCNC(=O)c2cc([N+](=O)[O-])ccc2N2CCOCC2)cc1OCC	?	-2	-6	7	50*	-2
CCc1nonc1NC(=O)c1oc2ccccc2c1C	5789	1	0	3	50*	1
CN(C)c1nc(Cl)cc(N2CCOCC2)n1	22938*	-1	-6	-1	8	1
CCOC(=O)c1[nH]c(C)c(C(=O)N2CCN(c3ccccc3)CC2)c1C	8318	-1	-1	1	6	0
COc1ccc(-n2nnnc2S(=O)(=O)CC(=O)N2CCCCC2)cc1	5100	-7	2	-3	12	0
COc1ccc(-c2ccc(-c3nnn(CC(C)=O)n3)cc2)cc1	22673*	-3	-7	1	20	1
O=C(Oc1ccc(N2C(=O)CCC2=O)cc1)c1ccco1	2978	-2	9	7	1	0
CC(C)(C)c1ccccc1NC(=O)c1cccnc1	16565*	0	-4	-3	-12	?
COC(=O)CCN1CCC2CC1c1cc(N3CCCCC3)ccc12 (stereo not given)	4275	3	nt	-1	nt	-1
CCN(CC(=O)NCc1ccc(Cl)cc1)C(=O)c1cc2ccccc2o1	5025	-1	6	-3	-21	-1
O=C(NCc1cccs1)c1ccc(Cl)s1	24555*	-1	1	-4	10	-2
O=C(COc1ccc(Br)cc1)Nc1ccccc1N1CCCC1	2471	1	5	-3	22	0
CC(C)Oc1cccc(C(=O)O)c1	18055*	-6	5	8	13	?
CS(=O)(=O)N(CC(=O)Nc1cc(Cl)ccc1Cl)c1ccccc1	24006*	-2	4	-4	-6	-2
Nc1sc(-c2ccccc2)cc1C(=O)N/N=C/c1ccc(Cl)cc1	nt	nt	-3	nt	22	nt
O=C(C1CCC(=O)N(C2CC2)C1)N(CCO)Cc1ccccc1 (stereo not given)	5415	2	0	-4	-3	1
COc1ccc(S(=O)(=O)NCc2ccc(C(=O)N3CCN(Cc4ccccc4)CC3)cc2)cc1	4561	-3	2	-4	7	0
O=C(C/C=N/OCc1ccc(Cl)cc1Cl)c1ccc(Cl)cc1	22103*	-3	8	-2	6	1
SMILES	Bead autofluor	Anthrax LF prot	SARS 3CLpro inh	BoNT F protease	DUSP3 inh	BoNT-A LC inh2
COc1ccc(CSc2nc(C)cc(=O)[nH]2)cc1Br	23006*	0	0	2	10	0
Cc1ccc(C2=NS(=O)(=O)N(C)C(C(=O)NC3CCCCC3)=C2)cc1	6054	3	-4	-3	2	0
Cn1c(COc2ccccc2)nnc1SCC(=O)Nc1ccc(N2CCOCC2)c(Cl)c1	17200*	-4	-2	-5	11	?
COc1cccc(/C=N/Nc2nc3ccccc3n3cnnc23)c1	2476	-1	4	0	51*	0
Cc1ccc(CNC(=O)c2sc3nc4c(c(C(F)(F)F)c3c2N)CCC4)cc1	24632*	1	-4	-1	14	?
COc1ccc(C(=O)CSc2nnc(-c3cc4ccccc4cc3O)n2Cc2ccco2)cc1	23275*	-4	1	-6	-13	-1
CCOc1ccc(S(=O)(=O)Nc2ccccc2SC)cc1	24042*	-4	-1	-4	6	-2
Cn1c(CC(=O)Nc2ccccc2F)nnc1SCC(=O)N1CCOCC1	5454	3	2	0	20	0
CC(C)CCOP(=O)(c1ccc(N(C)C)cc1)C(O)c1ccccn1 (stereo not given)	16641*	3	11	0	21	1
CCn1nc(NS(=O)(=O)c2ccccc2)c2cc3cccc(C)c3nc21	19546*	-8	6	1	8	?
Cc1ccc(Cn2nnc3c(=O)[nH]c(C4CCN(C(=O)c5cccs5)CC4)nc32)cc1	23099*	0	2	-3	-9	-1
CCOC(=O)C1CCN(c2c(NCc3ccc(C(=O)NCCOC)cc3)c(=O)c2=O)CC1	4278	3	-5	15	18	0
Cc1ccc(-c2noc(CN(C(=O)C34CC5CC(CC(C5)C3)C4)C(C)C)n2)cc1	22906*	-3	3	-2	15	0
Nc1ccccc1C(=O)C[C@H](N)C(=O)O	5650	-5	nt	9	nt	0
CC1=CCC2C(=O)N(c3ccc(C(=O)N4CCCCCC4)cc3)C(=O)C2C1 (stereo not given)	2790	1	0	5	21	0
Cc1ccc(F)cc1-c1cc(C(=O)NCc2cc(C(F)(F)F)cc(C(F)(F)F)c2)[nH]n1	3759	-3	nt	-3	nt	0
Cc1ccc(Cc2c(-c3cccc(Cl)c3)nc3cc(C)c(Br)c(C)n23)cc1	5438	2	nt	-9	nt	0
CN(Cc1ccc(C(C)(C)C)cc1)C(=O)C1CCN(C(=O)Nc2ccccc2)CC1	?	-4	nt	-4	nt	-2
O=C1C(=O)N(CC2CCCO2)C(c2ccccc2[N+](=O)[O-])/C1=C(/O)c1ccccc1 (stereo not given)	3229	-2	-1	2	9	0
O=C(NN1C(=O)/C(=C/c2cccnc2)SC1=S)C(c1ccccc1)c1ccccc1	21106*	-2	1	-2	36	-1
N#Cc1ccc(CN2CCN(C(=O)c3ccccc3)CC2)c(Cl)c1	21609*	-4	-1	-7	12	?
